This excerpt belongs to a sample that is enriched for hits.
BL2 CD40 inh – CD40 pathway inhibition in BL2 cells. BL2 NF-kB luciferase reporter, CD40L-induced, 4 h. inhibition, % at 10 µM. hit rate 0.94% among 83,000. AID 1053188;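 active means mean inhibition of at least 50% with a set share of replicates also reaching that level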
Numbers stand for hits; i = inactive; ! = not confirmed by another sample; [ ] = dose if it differs, or a comment.

SMILES | BL2 CD40 inh
Cc1ccc(-c2cc(C(=O)NCc3ccco3)c3ccccc3n2)o1 | i
O=S(=O)(Nc1cccc2cccnc12)c1ccc(S(=O)(=O)N2CCCC2)cc1 | 76
Cc1ccc(C(=O)OCc2nnc(-c3ccccc3)o2)s1 | i
CCOC(=O)C1CCN(C(=O)Cn2nc(C)n3c(cc4cc(F)ccc43)c2=O)CC1 | i
N#Cc1cccc(-c2ccc(C3[C@H]4CNC[C@@H]3N4Cc3cccc(F)c3)cc2)c1 (stereo not given in full) | i
CCOC(=O)CC(S(=O)(=O)c1ccccc1)S(=O)(=O)c1ccccc1 | 97.4
C[C@@H]1CN([C@@H](C)CO)C(=O)c2cc(NS(=O)(=O)c3cccs3)ccc2O[C@@H]1CN(C)Cc1ccc(C(=O)O)cc1 | i
O=C(Nc1cccc(-c2cn3ccccc3n2)c1)c1cnccn1 | i
O=C1CCCCc2sc(Br)c([N+](=O)[O-])c2N1 | 100.2
CN(C)c1ccc(NC(=O)c2ccc3nc[nH]c3c2)cc1 | i
O=C(Oc1ccccc1C(=O)Oc1ccccc1)c1cccnc1 | i
COc1ccc(Nc2ncc(C(=O)O)c3ccccc23)cc1 | i
CCC(C)[C@H](NC(=O)NCc1ccco1)C(=O)O (stereo not given in full) | i
Cc1ccccc1S(=O)(=O)N1[C@@H](C#N)[C@H](c2ccc(C#CC3CCCC3)cc2)[C@@H]1CO | i
O=S(=O)(CCS(=O)(=O)c1ccccc1)c1ccccc1 | i
O=C(C1CCCC1)N1CC(=O)N2[C@@H](CO)[C@H](c3ccc(C#CCc4ccccc4)cc3)[C@@H]2C1 | 92.8
NC1=NC2(CCCCC2)n2c(nc3ccccc32)N1 | i
O=C(NC1CC(=O)N(c2ccccc2)C1)C(=O)c1c[nH]c2ccccc12 (stereo not given) | i
OC(CCCN1CCC(O)(c2ccc(Cl)cc2)CC1)c1ccc(F)cc1 (stereo not given) | i
N#Cc1cccc(-c2ccc(C3[C@H]4CNC[C@@H]3N4Cc3ccc4c(c3)OCO4)cc2)c1 (stereo not given in full) | 74.5!
CCc1nc(N)c(C#N)c(-c2cccc3ccccc23)c1C | i
COc1ccc(S(=O)(=O)Nc2ccc3c(c2)C(=O)N([C@H](C)CO)C[C@@H](C)[C@H](CN(C)Cc2ccc(C(F)(F)F)cc2)OCCCC[C@@H](C)O3)cc1 | 50[25 µM]
O=C1c2ccccc2CCC1CNCCc1ccc(O)cc1 (stereo not given) | 91[25 µM]
C[C@@H]1CN([C@@H](C)CO)C(=O)Cc2cc(NS(=O)(=O)c3ccc(F)cc3)ccc2O[C@@H]1CN(C)Cc1ccncc1 | i
O=C(CS(=O)(=O)Nc1ccc(F)cc1Cl)Nc1ccc(F)cc1Cl | i
SMILES | BL2 CD40 inh
N#Cc1ccc(OCC(=O)NCC2(N3CCCCC3)CCCCC2)cc1 | i
CCCCCCCn1c2c(c(=N)c3ccccc31)CCC2 | 84.0
Cn1nnnc1SCC(=O)c1ccc2c(c1)OCCO2 | i
COC(CNC(=O)C(=O)Nc1ccc2c(c1)N(S(=O)(=O)c1cccs1)CCC2)OC | i
O=C(COc1ccccc1)Nc1ccc(Cl)cn1 | i
Cn1cc(Br)c(C(=O)NC2C3CC4CC(C3)CC2C4)n1 (stereo not given) | i
Cc1cnc(C(=O)Nc2cccc3ncccc23)cn1 | i
COc1ccc(C(=O)NCc2ccc3[nH]c(C)cc3c2)cc1OC | i
Cn1c(=O)c2c(nc(NCc3ccco3)n2C)n(C)c1=O | i
c1cncc(-c2nc(NCc3ccco3)c3ccccc3n2)c1 | i
Cc1cc(N2CCOCC2)ccc1/C=C1\NC(=O)N(Cc2ccccc2F)C1=O | i
COc1cccc(C#Cc2ccc([C@H]3[C@H](C#N)N(C(=O)C4CCCC4)[C@H]3CO)cc2)c1 | i
N#C[C@H]1[C@@H](c2ccc(C#Cc3ccccc3F)cc2)[C@H](CO)N1C(=O)C1CC1 | i
O=[N+]([O-])c1ccc(S(=O)Cc2ccccc2)c([N+](=O)[O-])c1 (stereo not given) | 106
Cc1ccc(-c2cc(C(=O)N3CC(C)OC(C)C3)c3ccccc3n2)o1 (stereo not given) | 113.8
CC1CC(C)C(=O)C(C(CC2CC(=O)NC(=O)C2)OC(=O)CC(=O)c2ccccc2)C1 (stereo not given) | 56
COc1ccc(OCC(=O)OCC(=O)NCc2ccco2)cc1 | i
O=C1N[C@H](c2ccccc2)COCc2cn(nn2)CC[C@@H]1Cc1ccccc1 | i
Nc1ncnc(Sc2ncccn2)c1[N+](=O)[O-] | 84
CNc1c2cccc(C)c2nc2c(C(=O)NCCN(C)C)cccc12 | 85.5
CCc1nnc(NC(=O)c2cc3c(s2)CCCCC3)s1 | i
CCCCNC(=O)C1(C)CCN1C(=O)c1ccccc1Br (stereo not given) | i
O=S(=O)(c1ccc(Oc2ccc3oc4ccccc4c3c2)nc1)N1CCCC1 | i
CO[C@H](CN(C)Cc1ccc2c(c1)OCO2)[C@H](C)CN(C(=O)c1ccccc1)[C@@H](C)CO | i
Cc1ccc(N2CC(C(=O)Nc3nccs3)CC2=O)cc1Cl (stereo not given) | 60.9
CCN1CCN(S(=O)(=O)c2ccc(Oc3ccccc3OC)cc2)CC1 | i
Cc1cc(C(=O)OCC(=O)N2CC(=O)Nc3ccccc32)no1 | i
CCC(=O)N1C[C@@H](O)COC[C@@H]2O[C@H](CC(=O)NCc3ccc(Oc4ccccc4)cc3)CC[C@H]21 | i
